Data reported in PubChem BioAssay (NCATS).
Results filed as inconclusive are left out. Calls of active or inactive are those of the source. Unless noted, calls come from the whole dose curve; as a rule, active = well fitted curve in the direction sought with a large enough effect; inconclusive = small, poorly fitted or top-dose-only effect, or another doubt; inactive = no such curve, though single readings can be large; an effect the other way counts as inactive or inconclusive.

How the values were obtained:
[1] = Cell Viability - BJ (AID 421; calls by dose curve;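 note: potency is the fitted concentration of half-maximal effect; cells exposed to compound for 40 hours at 37 °C before readout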); conditions: BJ fibroblast viability, qHTS
Method in brief: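 Luminescent ATP signal (CellTiter-Glo, 20 min at room temperature) served as the read-out of viable BJ cells after 40 hours of compound treatment. Responses were scaled between DMSO and 100 uM tamoxifen, and AC50 values were obtained by Hill modeling.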

[2] = Cell Viability - Hek293 (AID 427;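 active = compounds whose dose-response curve shows a full or clear partial loss of cell viability, called from curve shape rather than a numeric limit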;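 note: potency is the fitted concentration of half-maximal effect; cells exposed to compound for 40 hours at 37 °C before reading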); conditions: qHTS
Method in brief: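 Luminescent ATP read-out (CellTiter-Glo, 20 min RT) after 40 hr compound exposure at 37 °C in complete medium. Signal normalized to DMSO (basal) and 100 uM tamoxifen (100% inhibition); concentration-response fitted with the standard Hill equation to give AC50.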

[3] = Cell Viability - HepG2 (AID 433; calls by dose curve;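 note: potency is the fitted concentration of half-maximal effect; potency for ATP loss meaning cytotoxicity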); conditions: qHTS
Method in brief: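 Read-out is luciferase-based quantitation of cellular ATP as a measure of viable HepG2 cells after 40 h treatment at 37 °C. Signal decrease is scaled between DMSO-only and 100 uM tamoxifen controls, with AC50 fitted by the Hill equation.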

[4] = Cell Viability - MRC5 (AID 434; calls by dose curve;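 note: potency is the fitted concentration of half-maximal effect; cells exposed to compound for 40 hours at 37 °C; potency reflects cytotoxicity seen as loss of intracellular ATP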); conditions: MRC5 lung fibroblast viability, qHTS
Method in brief: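 AC50 values come from Hill-equation fits of intracellular ATP loss, measured by CellTiter-Glo luminescence. Normal lung fibroblasts (MRC5) had 40 hr compound treatment at 37 C, normalized between DMSO and 100 uM tamoxifen.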

[5] = Cell Viability - SK-N-SH (AID 435; calls by dose curve;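 note: potency is the fitted concentration of half-maximal effect; compound exposure lasted 40 h at 37 °C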); conditions: SK-N-SH neuroblastoma cell viability qHTS
Method in brief: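 Luminescent ATP signal served as the viability read-out after 40 hours of compound treatment of human neuroblastoma SK-N-SH cells. Concentration-response data, scaled between DMSO and 100 uM tamoxifen, gave AC50 values by standard Hill modeling.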

[6] = Cell Viability - N2a (AID 540); conditions: N2a mouse neuroblastoma cell viability; activity change, negative = cytotoxicity: at 92.2 µM (top of the series);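 note: cells exposed to compound for 40 h at 37 °C; plate controls were DMSO alone for no effect and tamoxifen control for full effect; nearly all actives have a fitted effect of over 45% in size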
Method in brief: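 In this qHTS cytotoxicity screen, ATP-dependent luciferase luminescence reports viable N2a cells after a 40 hr compound exposure in complete culture medium. Potencies are AC50 values from standard Hill equation fits.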

[7] = Cell Viability - NIH 3T3 (AID 541); conditions: NIH 3T3 cell viability, qHTS; activity change, negative = cytotoxicity: at 92.2 µM (top of the series);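 note: plate controls were DMSO alone for no effect and tamoxifen positive control for full effect; nearly all actives have a fitted effect of over 25% in size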
Method in brief: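 In this cytotoxicity screen, acute toxicity is scored as an ATP drop measured by CellTiter-Glo in NIH 3T3 fibroblasts following a 40 hr, 37 °C incubation with compound.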

[8] = Cell Viability - HUV-EC-C (AID 542); conditions: HUV-EC-C endothelial cell viability, qHTS; series mostly up to 92.2 µM; note: % is set by controls: 0 for no effect and ±100 for the full control effect; nearly all actives have a fitted effect of over 35% in size
Method in brief: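 Concentration-dependent ATP loss in HUV-EC-C cells is the measure. Exposure lasts 40 hr at 37 °C; luminescence follows CellTiter-Glo addition, and Hill fits give AC50.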

[9] = Cell Viability - H-4-II-E (AID 543); conditions: H-4-II-E rat hepatoma viability; series mostly up to 92.2 µM; note: % is set by controls: 0 for no effect and ±100 for the full control effect; nearly all actives have a fitted effect of over 35% in size
Method in brief: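 AC50 from Hill-modelled qHTS concentration-response curves. H-4-II-E rat hepatoma cells in complete medium, 40 hr exposure at 37 °C, viability by CellTiter-Glo ATP luminescence.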

[10] = Cell Viability - Renal Proximal Tubule (AID 545); conditions: renal proximal tubule cells viability, primary cells of rat origin; activity change, negative = cytotoxicity: at 91.7 µM (top of the series); note: nearly all actives have a fitted effect of over 40% in size
Method in brief: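 Luminescent ATP signal (CellTiter-Glo) served as the viability read-out after 40 hr compound exposure of freshly isolated rat proximal tubule cells at 37 °C. Concentration-dependent ATP loss was fitted with the Hill equation to give AC50.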

[11] = Cell Viability - Mesenchymal (AID 546); conditions: mesenchymal cells viability, qHTS; activity change, negative = cytotoxicity: at 91.7 µM (top of the series);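 note: cells exposed to compound for 40 hours before reading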
Method in brief: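 CellTiter-Glo luminescence (intracellular ATP, 20 min room temperature) after 40 hr compound exposure at 37 °C of 1000 glomerulus-derived human kidney mesenchymal cells/well; AC50 values obtained by fitting qHTS concentration-response data to the Hill equation.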

[12] = Cellular Toxicity (caspase-3) HepG2 (AID 654); conditions: HepG2 caspase-3 activation, luminescence; series mostly up to 92.2 µM;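 note: cells exposed to compound for 16 hours before reading; 0% = DMSO alone and 100% = caspase signal from 100 µM tamoxifen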
Method in brief: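 Concentration-response AC50 values reflect caspase-3/7 induction in HepG2 cells after 16 hours of compound exposure, quantified by luminescence from liberated aminoluciferin and referenced to 100 uM tamoxifen as full stimulation.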

[13] = Cellular Toxicity (caspase-3) HUV-EC-C (AID 656); conditions: HUV-EC-C cells, caspase-3 activation (apoptosis); series mostly up to 92.2 µM
Method in brief: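 qHTS; HUV-EC-C, 1000 cells/well; 5 hr settle, 16 hr cmpd, 37°C; Caspase-Glo 3/7, 20 min RT; luminescence. Norm: DMSO = 0%, tamoxifen 100 uM = 100%. Hill-fit AC50.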

[14] = Cellular Toxicity (caspase-3) SHSY5Y (AID 657); conditions: SH-SY5Y caspase-3 activation; series mostly up to 91.7 µM;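 note: cells exposed to compound for 16 hours at 37 °C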
Method in brief: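 qHTS, SH-SY5Y, 1500 cells/well, 5 h pre-incubation 37 °C; compound 16 h 37 °C; Caspase-Glo 3/7 1 h RT; luminescence. Norm.: DMSO = 0, 10 uM staurosporine = 100%. Hill fit → AC50.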

[15] = Cellular Toxicity (caspase-3) MRC-5 (AID 659); conditions: MRC-5 cells, luminescence, normalized: DMSO 0%, 10 µM staurosporine 100%; series mostly up to 91.7 µM
Method in brief: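 Luminescent Caspase-Glo 3/7 read-out (1 h, room temperature) after a 16 h, 37 °C compound exposure of MRC-5 lung fibroblasts at 1500 cells/well. Concentration-response AC50 from Hill equation; 0% DMSO, 100% 10 uM staurosporine.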

[16] = Cellular Toxicity (caspase-3) SK-N-SH (AID 661); conditions: SK-N-SH caspase-3 activation, qHTS, DMSO as zero, staurosporine as full; series mostly up to 91.7 µM
Method in brief: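 Apoptosis readout in SK-N-SH neuroblastoma: Caspase-Glo 3/7 luminescence following 16 hr treatment in complete culture medium. Normalization used DMSO and 10 uM staurosporine controls.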

[17] = Cellular Toxicity (caspase-3) H-4-II-E (AID 663); conditions: H-4-II-E rat hepatoma; Potency: caspase-3 activation; series mostly up to 92.2 µM;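 note: cells exposed to compound for 16 hr before readout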
Method in brief: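 Caspase 3/7 activation measured by luminescent aminoluciferin substrate cleavage after 16 hr compound treatment of H-4-II-E cells in complete medium. Increase normalized between DMSO (basal) and 100 uM tamoxifen (100%); Hill-equation AC50 from concentration-response.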

[18] = Cellular Toxicity (caspase-3) N2a (AID 665); conditions: N2a cells, luminescence, normalized: DMSO 0%, 10 µM staurosporine 100%; series mostly up to 92.2 µM;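 note: compound exposure lasted 16 h at 37 °C before readout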
Method in brief: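 Concentration-response qHTS: compound-induced caspase-3/7 luminescence in N2a cells (16 h, 37 °C), relative to DMSO and 10 uM staurosporine controls; AC50 obtained using the standard Hill equation.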

[19] = Cellular Toxicity (caspase-3) NIH 3T3 (AID 666); conditions: NIH 3T3 caspase-3 activation, apoptosis/toxicity, 0% DMSO, 100% is 100 µM tamoxifen; series mostly up to 92.2 µM;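 note: 0% = DMSO basal and 100% = 100 µM tamoxifen stimulation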
Method in brief: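 Activity: caspase-3/7 induction, NIH 3T3 cells, 16 hr treatment at 37°C, luminescent Caspase-Glo detection; AC50 via Hill equation.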

[20] = Cellular Toxicity (caspase-3) Renal Proximal Tubule (AID 667); conditions: renal proximal tubule cells, primary cells freshly taken from rat; Potency: caspase-3 activation; series mostly up to 91.7 µM;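 note: cells exposed to compound for 16 hours at 37 °C before detection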
Method in brief: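 AC50 derived by standard Hill fit of concentration-response data, normalized between DMSO basal and 10 uM staurosporine as 100% stimulation. Cells: primary rat kidney proximal tubule, 16 h treatment at 37 °C.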

[21] = target: Cytochrome P450 3A4 (Homo sapiens) (UniProt P08684); experiment: qHTS Assay for Inhibitors and Substrates of Cytochrome P450 3A4 (AID 884); conditions: recombinant CYP3A4, Luciferin-PPXE luminescence; series mostly up to 57.1 µM; note: potency is the fitted concentration of half-maximal effect; nearly all actives have a fitted effect of over 50% in size
Chain of Cytochrome P450 3A4 (Homo sapiens) (P08684 whole entry, looked up): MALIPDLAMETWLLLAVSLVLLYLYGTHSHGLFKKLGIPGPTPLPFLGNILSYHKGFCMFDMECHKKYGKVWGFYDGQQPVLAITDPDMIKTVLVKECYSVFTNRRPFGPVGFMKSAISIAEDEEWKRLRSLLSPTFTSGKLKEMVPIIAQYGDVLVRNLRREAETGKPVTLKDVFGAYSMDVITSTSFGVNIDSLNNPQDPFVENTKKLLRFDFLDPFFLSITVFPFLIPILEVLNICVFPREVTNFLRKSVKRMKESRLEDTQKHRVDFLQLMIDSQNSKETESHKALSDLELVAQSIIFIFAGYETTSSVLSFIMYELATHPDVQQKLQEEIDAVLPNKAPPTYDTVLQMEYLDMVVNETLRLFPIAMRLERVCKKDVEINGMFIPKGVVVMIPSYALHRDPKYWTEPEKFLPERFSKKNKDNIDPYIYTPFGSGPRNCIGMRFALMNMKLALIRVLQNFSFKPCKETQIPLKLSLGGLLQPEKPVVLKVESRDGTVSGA
Method in brief: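 Luminescent readout of luciferin produced by CYP3A4 (20 nM) dealkylation of Luciferin-PPXE, 25 uM (its KM). NADPH-driven reaction ran 60 min at RT after 10 min compound preincubation; data scaled to 57 uM ketoconazole as 100% inhibition.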

[22] = target: Cytochrome P450 3A4 (Homo sapiens) (UniProt P08684); experiment: qHTS Assay for Activators of Cytochrome P450 3A4 (AID 885); conditions: recombinant CYP3A4, Luciferin-PPXE luminescence, 60 min; series mostly up to 11.4 µM; note: nearly all actives have a fitted effect of over 65% in size
Method in brief: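 CYP3A4 activity: Luciferin-PPXE O-dealkylation, 25uM substrate, 200mM KPO4, RT throughout. Read-out is luciferase luminescence; higher values reflect activation.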

[23] = MultiTox-Fluor Cytotoxicity Assay - LYMP1-001 - Dead Cells (AID 946); conditions: LYMP1-001 lymphoblastoid cells, dead-cell protease fluorescence; series mostly up to 92.2 µM;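 note: 0% = DMSO and 100% = tetraoctylammonium bromide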
Method in brief: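 AC50 from Hill fit of concentration-response; data normalized to DMSO (basal) and 15 uM tetraoctylammonium bromide (100%). LYMP1-001 lymphoblastoid cells, 2500/well, 16 hr compound at 37 C; dead-cell protease fluorescence, Ex/Em 485/520.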

[24] = MultiTox-Fluor Cytotoxicity Assay - LYMP1-001 - Live Cells (AID 947); conditions: LYMP1-001 lymphoblastoid cells, live-cell protease fluorescence viability; series mostly up to 92.2 µM;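 note: 0% = DMSO only and full inhibition = tetraoctylammonium bromide control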
[25] = MultiTox-Fluor Cytotoxicity Assay - LYMP1-003 - Dead Cells (AID 961); conditions: LYMP1-003 lymphoblastoid cells, dead-cell protease fluorescence; series mostly up to 92.2 µM; note: potency is the fitted concentration of half-maximal effect; nearly all actives have a fitted effect of over 70% in size
Method in brief: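 Human lymphoblastoid LYMP1-003 cells (2500/well) were treated with compounds for 16 hr at 37 C in complete medium. Dead-cell protease release was read by bis-AAF-R110 fluorescence (Ex/Em 485/520). AC50 came from Hill fits, normalized to DMSO and 15 uM tetraoctylammonium bromide.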

[26] = MultiTox-Fluor Cytotoxicity Assay - LYMP1-003 - Live Cells (AID 962); conditions: LYMP1-003 lymphoblastoid cells, MultiTox-Fluor live-cell protease fluorescence; series mostly up to 92.2 µM;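 note: cells exposed to compound for 16 hours at 37 °C; 0% = DMSO only and full loss = 92 µM tetraoctylammonium bromide; cytotoxic hits lower the live-cell protease signal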
Method in brief: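 Human lymphoblastoid line LYMP1-003 in complete culture medium, treated 16 hr with titrated compounds. Viable cells quantified via cell-permeant GF-AFC substrate fluorescence; AC50 derived by Hill fitting.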

[27] = Cell Viability - LYMP1-003 - Assay at 24 hr (AID 963); conditions: LYMP1-003 lymphoblastoid cell viability; series mostly up to 92.2 µM;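 note: plate controls were DMSO only for no effect and tetraoctylammonium bromide positive control for full effect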
Method in brief: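 The lymphoblastoid line was treated with titrated compounds for 24 hours, and viable cell number estimated from luciferase-based ATP luminescence.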

[28] = Cell Viability - LYMP2-003 (AID 965); conditions: LYMP2-003 lymphoblastoid cell viability; series mostly up to 92.2 µM;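 note: potency is the fitted concentration of half-maximal effect; cells exposed to compounds for 24 h before reading; nearly all actives have a fitted effect of over 50% in size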
Method in brief: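 Seed 2500 lymphoblastoid cells/well; incubate 5 hr, 37 C; add compounds; incubate 24 hr, 37 C; add CellTiter-Glo, 30 min RT; read luminescence. AC50 from Hill fit.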

[29] = Cell Viability - LYMP2-004 (AID 966); conditions: LYMP2-004 lymphoblastoid cell viability, qHTS; series mostly up to 92.2 µM; note: potency is the fitted concentration of half-maximal effect; nearly all actives have a fitted effect of over 65% in size
Method in brief: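 Viable-cell number estimated from ATP luminescence (CellTiter-Glo) in 2500 human lymphoblastoid cells/well after 24 hr at 37 C with compound. AC50 fitted to the standard Hill equation.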

[30] = Cell Viability - LYMP2-005 (AID 967); conditions: LYMP2-005 lymphoblastoid cell viability; series mostly up to 92.2 µM;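 note: potency is the fitted concentration of half-maximal effect; cells exposed to compound for 24 h at 37 °C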
Method in brief: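 Acute cytotoxicity is scored as a concentration-dependent drop in intracellular ATP in human lymphoblastoid LYMP2-005 cells after 24 h compound treatment. ATP is quantified by luciferase luminescence, and AC50 is derived by Hill-equation modelling.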

[31] = Cell Viability - LYMP2-009 (AID 968); conditions: LYMP2-009 lymphoblastoid cell viability; series mostly up to 92.2 µM;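 note: potency is the fitted concentration of half-maximal effect; cells exposed to compound for 24 h at 37 °C; nearly all actives have a fitted effect of over 55% in size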
[32] = Cell Viability - LYMP2-013 (AID 970); conditions: LYMP2-013 lymphoblastoid cells viability; series mostly up to 92.2 µM;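 note: potency is the fitted concentration of half-maximal effect; cells exposed to compound for 24 h at 37 °C; nearly all actives have a fitted effect of over 55% in size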
Method in brief: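 In complete culture medium, human lymphoblastoid cells were dosed for 24 hr at 37 C, with tetraoctylammonium bromide (6.4pM to 92 uM) as positive control. Viability reflects luciferase-based ATP signal; AC50 derived from concentration-response curves.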

CC/C=C/C/C=C/C/C=C/CCCCCCCC(=O)OCC
active: Potency [21] 10 µM | Potency [25] 50.1 µM | Potency [28] 31.6 µM | Potency [29] 31.6 µM | Potency [30] 31.6 µM | Potency [31] 39.8 µM | Potency [32] 50.1 µM
inactive: Potency [1] > 92 µM | Potency [2] > 92 µM | Potency [3] > 92 µM | Potency [4] > 92 µM | Potency [5] > 92 µM | activity change, negative = cytotoxicity [6] -12.6% | activity change, negative = cytotoxicity [7] -19.6% | Potency [8] | Potency [9] | Potency [10] | Potency [11] | Potency [12] | Potency [13] | Potency [14] | outcome [15] | outcome [16] | Potency [17] | outcome [18] | outcome [19] | Potency [20] | Potency [22] | Potency [23] | Potency [24] | Potency [26] | Potency [27]
